Measured values taken from PMC7862700, “An all-to-all approach to the identification of sequence-specific readers for epigenetic DNA modifications on cytosine”.

Assays:
Assay in all cases: DAPPL (digital affinity profiling via proximity ligation, sequencing); 10 mM Tris-HCl pH 7.5, 50 mM NaCl, 1 mM DTT, 4% glycerol, room temperature, 30 min; GST-TFs on glutathione beads, 16-mer random dsDNA library, 0.1% formaldehyde crosslink after washing; high values mean tight binding
Conditions in all cases: protein: recombinant; tags: N-terminal GST; dsDNA, one strand shown
[1] = molecular target: T1, FLI1 (Homo sapiens, UniProt Q01543 1-452)
T1 sequence: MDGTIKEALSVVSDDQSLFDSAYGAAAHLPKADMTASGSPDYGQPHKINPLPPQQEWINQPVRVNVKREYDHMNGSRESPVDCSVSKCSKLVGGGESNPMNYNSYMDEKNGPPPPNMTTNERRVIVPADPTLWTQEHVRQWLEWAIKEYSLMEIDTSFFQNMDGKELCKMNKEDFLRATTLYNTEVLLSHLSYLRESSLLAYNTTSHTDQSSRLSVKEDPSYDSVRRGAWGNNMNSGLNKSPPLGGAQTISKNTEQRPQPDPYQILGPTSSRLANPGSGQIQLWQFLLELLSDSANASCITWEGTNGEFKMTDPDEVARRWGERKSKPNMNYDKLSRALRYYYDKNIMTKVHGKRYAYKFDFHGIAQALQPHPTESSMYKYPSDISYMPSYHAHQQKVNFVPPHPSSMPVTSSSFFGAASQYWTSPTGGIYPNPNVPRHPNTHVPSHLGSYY
How it was run: (§1)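 Binding signal is defined as a hexamer's read frequency for one factor over its frequency for the tag-only sample. To obtain reads, GST-fused human transcription factors were expressed in yeast, captured on glutathione beads, barcoded with DNA and pooled with that sample. Pools met 200 nmole of a 16-mer random double-stranded DNA library in Tris/NaCl/DTT/glycerol buffer for 30 min at room temperature before washing, 0.1% formaldehyde crosslinking, proximity ligation (BsaI/T4 ligase, 1 h, 37 °C), PCR and Illumina NextSeq500 sequencing.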

[2] = molecular target: T2, GABPA (Homo sapiens, UniProt Q06546 1-454)
T2 sequence: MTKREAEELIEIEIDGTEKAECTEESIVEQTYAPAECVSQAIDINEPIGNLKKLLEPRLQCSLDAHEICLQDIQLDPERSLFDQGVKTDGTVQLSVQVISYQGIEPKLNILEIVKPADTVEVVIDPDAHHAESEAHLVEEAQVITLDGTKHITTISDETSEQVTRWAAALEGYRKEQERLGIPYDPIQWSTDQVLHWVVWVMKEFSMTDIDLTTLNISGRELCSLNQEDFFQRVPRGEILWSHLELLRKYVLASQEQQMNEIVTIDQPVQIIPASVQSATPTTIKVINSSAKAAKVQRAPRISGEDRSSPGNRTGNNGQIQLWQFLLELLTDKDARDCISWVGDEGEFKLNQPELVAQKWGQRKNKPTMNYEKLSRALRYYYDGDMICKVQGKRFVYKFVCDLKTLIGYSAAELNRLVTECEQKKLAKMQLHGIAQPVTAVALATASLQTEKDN
How it was run: as §1

[3] = molecular target: T3, ERG (Homo sapiens, UniProt P11308 1-479)
T3 sequence: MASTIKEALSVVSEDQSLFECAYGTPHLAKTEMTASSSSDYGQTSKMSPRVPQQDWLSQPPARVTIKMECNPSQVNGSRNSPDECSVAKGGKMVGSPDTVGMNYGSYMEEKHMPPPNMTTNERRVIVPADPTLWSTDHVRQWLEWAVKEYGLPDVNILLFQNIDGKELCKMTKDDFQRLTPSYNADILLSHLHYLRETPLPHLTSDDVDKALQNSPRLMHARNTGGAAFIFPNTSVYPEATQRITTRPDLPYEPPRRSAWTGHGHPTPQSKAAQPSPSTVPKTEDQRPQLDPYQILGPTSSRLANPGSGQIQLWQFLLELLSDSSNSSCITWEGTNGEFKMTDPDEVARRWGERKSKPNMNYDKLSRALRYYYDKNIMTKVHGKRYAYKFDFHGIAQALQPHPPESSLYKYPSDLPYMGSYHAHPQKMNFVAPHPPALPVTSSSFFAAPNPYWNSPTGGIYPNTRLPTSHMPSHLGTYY
How it was run: as §1

[4] = molecular target: ELF1 (Homo sapiens, UniProt P32519 1-619)
How it was run: as §1

[5] = molecular target: SPIB (Homo sapiens, UniProt Q01892 1-262)
How it was run: as §1

[6] = molecular target: ETV5 (Homo sapiens, UniProt P41161 1-510)
How it was run: as §1

[7] = molecular target: T4, SPIC (Homo sapiens, UniProt Q8N5J4 1-248)
T4 sequence: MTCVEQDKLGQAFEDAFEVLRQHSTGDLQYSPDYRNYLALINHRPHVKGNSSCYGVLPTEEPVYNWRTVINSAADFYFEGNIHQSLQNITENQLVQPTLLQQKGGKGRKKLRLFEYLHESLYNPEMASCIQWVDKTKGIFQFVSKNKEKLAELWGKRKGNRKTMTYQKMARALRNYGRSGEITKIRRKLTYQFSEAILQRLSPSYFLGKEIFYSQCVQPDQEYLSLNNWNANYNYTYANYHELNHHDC
How it was run: as §1

[8] = molecular target: ELF4 (Homo sapiens, UniProt Q99607 1-663)
How it was run: as §1

[9] = molecular target: ETV1 (Homo sapiens, UniProt P50549 1-477)
How it was run: as §1

[10] = molecular target: T5, ETV3L (Homo sapiens, UniProt Q6ZN32 1-361)
T5 sequence: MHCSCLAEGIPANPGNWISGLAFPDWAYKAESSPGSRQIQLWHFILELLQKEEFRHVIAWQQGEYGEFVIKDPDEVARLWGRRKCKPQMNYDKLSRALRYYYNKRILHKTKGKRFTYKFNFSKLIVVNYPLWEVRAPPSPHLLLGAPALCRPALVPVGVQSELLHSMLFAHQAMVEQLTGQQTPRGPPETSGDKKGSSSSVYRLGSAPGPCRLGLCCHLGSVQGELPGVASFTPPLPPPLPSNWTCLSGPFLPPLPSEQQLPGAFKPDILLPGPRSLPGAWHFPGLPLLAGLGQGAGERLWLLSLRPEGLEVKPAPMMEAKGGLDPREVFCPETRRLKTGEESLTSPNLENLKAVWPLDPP
How it was run: as §1

[11] = molecular target: ETV6 (Homo sapiens, UniProt P41212 1-452)
How it was run: as §1

[12] = molecular target: T6, ELK3 (Homo sapiens, UniProt P41970 1-407)
T6 sequence: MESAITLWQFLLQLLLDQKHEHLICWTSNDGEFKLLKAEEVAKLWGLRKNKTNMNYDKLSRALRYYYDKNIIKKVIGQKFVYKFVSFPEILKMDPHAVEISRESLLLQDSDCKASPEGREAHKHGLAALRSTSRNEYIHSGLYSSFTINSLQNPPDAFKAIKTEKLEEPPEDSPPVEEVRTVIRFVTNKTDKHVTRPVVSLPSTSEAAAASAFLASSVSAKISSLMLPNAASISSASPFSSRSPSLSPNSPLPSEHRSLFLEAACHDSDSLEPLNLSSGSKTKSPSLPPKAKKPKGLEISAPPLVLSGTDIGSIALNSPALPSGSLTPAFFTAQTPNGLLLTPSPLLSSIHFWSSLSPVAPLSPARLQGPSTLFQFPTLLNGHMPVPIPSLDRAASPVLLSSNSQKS
How it was run: as §1

[13] = molecular target: T7, SPDEF (Homo sapiens, UniProt O95238 1-335)
T7 sequence: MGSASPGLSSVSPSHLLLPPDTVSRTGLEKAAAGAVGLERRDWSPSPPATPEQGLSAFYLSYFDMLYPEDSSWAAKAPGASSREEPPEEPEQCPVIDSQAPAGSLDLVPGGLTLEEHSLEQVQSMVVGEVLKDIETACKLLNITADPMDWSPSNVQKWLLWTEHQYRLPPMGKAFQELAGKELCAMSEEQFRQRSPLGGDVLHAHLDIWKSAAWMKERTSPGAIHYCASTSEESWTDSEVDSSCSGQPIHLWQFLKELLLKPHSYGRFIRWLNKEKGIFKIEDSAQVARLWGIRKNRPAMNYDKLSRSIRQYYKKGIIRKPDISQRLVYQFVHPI
How it was run: as §1

Sequence of ELF1 (P32519 whole entry): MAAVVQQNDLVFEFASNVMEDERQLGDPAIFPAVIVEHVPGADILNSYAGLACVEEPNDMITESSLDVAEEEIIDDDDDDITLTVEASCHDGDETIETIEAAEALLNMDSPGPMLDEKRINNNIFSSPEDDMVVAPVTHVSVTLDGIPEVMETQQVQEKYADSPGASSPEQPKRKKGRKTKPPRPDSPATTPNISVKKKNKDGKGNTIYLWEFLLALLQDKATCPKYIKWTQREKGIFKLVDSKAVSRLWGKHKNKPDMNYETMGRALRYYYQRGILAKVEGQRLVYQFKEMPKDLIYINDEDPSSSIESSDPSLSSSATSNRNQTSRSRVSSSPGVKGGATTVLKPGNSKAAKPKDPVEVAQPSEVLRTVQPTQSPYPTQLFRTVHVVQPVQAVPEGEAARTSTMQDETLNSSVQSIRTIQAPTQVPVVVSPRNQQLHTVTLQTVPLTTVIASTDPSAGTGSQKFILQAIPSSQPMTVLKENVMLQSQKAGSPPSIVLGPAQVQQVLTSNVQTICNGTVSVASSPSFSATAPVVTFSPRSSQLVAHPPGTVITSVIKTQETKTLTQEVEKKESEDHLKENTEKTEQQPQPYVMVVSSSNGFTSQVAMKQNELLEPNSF
Sequence of ELF4 (Q99607 whole entry): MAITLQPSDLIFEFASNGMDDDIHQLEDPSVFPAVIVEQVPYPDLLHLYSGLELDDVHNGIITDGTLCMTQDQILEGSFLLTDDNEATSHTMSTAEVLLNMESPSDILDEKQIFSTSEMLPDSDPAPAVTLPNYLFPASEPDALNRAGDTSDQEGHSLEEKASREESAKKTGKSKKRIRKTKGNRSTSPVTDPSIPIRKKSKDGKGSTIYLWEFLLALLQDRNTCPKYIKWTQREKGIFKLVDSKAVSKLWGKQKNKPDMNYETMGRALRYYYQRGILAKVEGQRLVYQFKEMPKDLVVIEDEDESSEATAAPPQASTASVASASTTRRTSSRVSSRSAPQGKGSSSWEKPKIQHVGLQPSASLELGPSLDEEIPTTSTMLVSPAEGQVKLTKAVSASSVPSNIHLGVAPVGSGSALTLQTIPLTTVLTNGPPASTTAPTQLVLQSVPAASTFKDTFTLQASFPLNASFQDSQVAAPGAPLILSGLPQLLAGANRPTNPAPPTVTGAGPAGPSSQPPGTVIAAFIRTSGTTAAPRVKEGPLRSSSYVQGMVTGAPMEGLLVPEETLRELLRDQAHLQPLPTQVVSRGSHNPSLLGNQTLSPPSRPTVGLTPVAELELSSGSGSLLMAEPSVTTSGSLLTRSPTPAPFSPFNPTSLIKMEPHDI
Sequence of ETV1 (P50549 whole entry): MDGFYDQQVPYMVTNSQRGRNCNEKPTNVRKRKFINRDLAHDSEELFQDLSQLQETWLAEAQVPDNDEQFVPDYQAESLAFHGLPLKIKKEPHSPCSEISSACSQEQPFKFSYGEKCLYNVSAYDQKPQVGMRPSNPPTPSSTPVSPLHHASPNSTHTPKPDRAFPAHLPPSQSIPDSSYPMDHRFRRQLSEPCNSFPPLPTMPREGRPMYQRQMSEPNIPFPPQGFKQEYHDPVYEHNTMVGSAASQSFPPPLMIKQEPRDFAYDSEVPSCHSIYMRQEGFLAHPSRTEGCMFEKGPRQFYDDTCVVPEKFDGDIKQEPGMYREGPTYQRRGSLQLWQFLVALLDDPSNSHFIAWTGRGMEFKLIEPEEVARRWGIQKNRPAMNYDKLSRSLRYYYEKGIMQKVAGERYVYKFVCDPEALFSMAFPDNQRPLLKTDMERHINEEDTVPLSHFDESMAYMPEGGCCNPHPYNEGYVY
Sequence of SPIB (Q01892 whole entry): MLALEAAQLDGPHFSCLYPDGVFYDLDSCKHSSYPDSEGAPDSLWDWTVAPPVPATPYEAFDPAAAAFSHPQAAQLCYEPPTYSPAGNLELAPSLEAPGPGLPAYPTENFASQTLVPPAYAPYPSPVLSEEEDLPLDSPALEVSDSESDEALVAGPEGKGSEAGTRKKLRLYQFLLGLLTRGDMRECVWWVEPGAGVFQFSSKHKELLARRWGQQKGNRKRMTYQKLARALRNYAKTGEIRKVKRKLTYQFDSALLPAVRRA
Sequence of ETV5 (P41161 whole entry): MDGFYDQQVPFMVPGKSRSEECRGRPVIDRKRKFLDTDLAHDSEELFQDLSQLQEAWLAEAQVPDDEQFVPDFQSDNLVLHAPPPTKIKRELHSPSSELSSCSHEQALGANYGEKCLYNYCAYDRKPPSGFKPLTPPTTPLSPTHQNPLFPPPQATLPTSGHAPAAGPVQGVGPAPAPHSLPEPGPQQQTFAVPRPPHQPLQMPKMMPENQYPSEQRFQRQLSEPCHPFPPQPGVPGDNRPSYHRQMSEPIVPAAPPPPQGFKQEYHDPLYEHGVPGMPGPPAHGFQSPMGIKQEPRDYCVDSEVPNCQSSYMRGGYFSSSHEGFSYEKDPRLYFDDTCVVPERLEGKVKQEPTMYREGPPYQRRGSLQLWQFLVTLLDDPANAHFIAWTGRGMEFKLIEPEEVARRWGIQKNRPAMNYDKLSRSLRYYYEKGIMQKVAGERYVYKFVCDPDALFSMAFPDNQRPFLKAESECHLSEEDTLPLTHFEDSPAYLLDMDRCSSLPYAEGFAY
Sequence of ETV6 (P41212 whole entry): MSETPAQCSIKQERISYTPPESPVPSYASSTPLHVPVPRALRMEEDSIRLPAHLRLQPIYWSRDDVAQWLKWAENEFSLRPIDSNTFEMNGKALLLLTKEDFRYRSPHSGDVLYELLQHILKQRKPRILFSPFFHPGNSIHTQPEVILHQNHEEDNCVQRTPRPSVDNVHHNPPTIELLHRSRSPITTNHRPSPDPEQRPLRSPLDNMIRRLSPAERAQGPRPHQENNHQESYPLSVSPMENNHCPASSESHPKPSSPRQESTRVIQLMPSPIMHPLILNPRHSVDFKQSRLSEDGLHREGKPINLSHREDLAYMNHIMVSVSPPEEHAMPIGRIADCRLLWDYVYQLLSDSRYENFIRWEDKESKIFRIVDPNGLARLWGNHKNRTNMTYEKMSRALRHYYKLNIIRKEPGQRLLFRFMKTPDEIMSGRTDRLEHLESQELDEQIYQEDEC

Sequence | binding signal [1] | binding signal [2] | binding signal [3] | binding signal [4] | binding signal [5] | binding signal [6] | binding signal [7] | binding signal [8] | binding signal [9] | binding signal [10] | binding signal [11] | binding signal [12] | binding signal [13]
GGCTCG | 1.06 fold enrichment (6-mer frequency, TF over GST control) | 1.02 fold enrichment (6-mer frequency, TF over GST control) | 1.02 fold enrichment (6-mer frequency, TF over GST control) | 1.05 fold enrichment (6-mer frequency, TF over GST control) | 1.12 fold enrichment (6-mer frequency, TF over GST control) | 1.01 fold enrichment (6-mer frequency, TF over GST control) | 1.12 fold enrichment (6-mer frequency, TF over GST control) | 1.06 fold enrichment (6-mer frequency, TF over GST control) | 1.01 fold enrichment (6-mer frequency, TF over GST control) | 1.09 fold enrichment (6-mer frequency, TF over GST control) | 1.06 fold enrichment (6-mer frequency, TF over GST control) | – | –
TACGGT | 1.01 fold enrichment (6-mer frequency, TF over GST control) | 1.02 fold enrichment (6-mer frequency, TF over GST control) | 1.02 fold enrichment (6-mer frequency, TF over GST control) | 1.01 fold enrichment (6-mer frequency, TF over GST control) | 1.02 fold enrichment (6-mer frequency, TF over GST control) | 1.04 fold enrichment (6-mer frequency, TF over GST control) | 1.02 fold enrichment (6-mer frequency, TF over GST control) | 1.05 fold enrichment (6-mer frequency, TF over GST control) | 1.01 fold enrichment (6-mer frequency, TF over GST control) | – | – | 1.11 fold enrichment (6-mer frequency, TF over GST control) | 1.1 fold enrichment (6-mer frequency, TF over GST control)
